Legend:
Assay in all cases: DAPPL (digital affinity profiling via proximity ligation, sequencing); 10 mM Tris-HCl pH 7.5, 50 mM NaCl, 1 mM DTT, 4% glycerol, room temperature, 30 min; GST-TFs on glutathione beads, 16-mer random dsDNA library, 0.1% formaldehyde crosslink after washing; high values mean tight binding
FEV = molecular target: T1, FEV (Homo sapiens, UniProt Q99581 1-238); conditions: protein: recombinant; tags: N-terminal GST; dsDNA, one strand shown
T1 sequence: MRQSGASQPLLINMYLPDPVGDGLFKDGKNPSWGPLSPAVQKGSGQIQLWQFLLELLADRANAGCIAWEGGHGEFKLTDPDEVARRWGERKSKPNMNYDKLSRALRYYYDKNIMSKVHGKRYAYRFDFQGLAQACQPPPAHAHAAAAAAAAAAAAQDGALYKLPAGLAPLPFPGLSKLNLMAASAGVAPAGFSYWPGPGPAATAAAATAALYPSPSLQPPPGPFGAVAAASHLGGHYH
In short: (§1)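 Pools of DNA-barcoded human transcription factors, expressed in yeast as GST fusions on glutathione beads and combined with a tag-only sample, were incubated with 200 nmole of a 16-mer random double-stranded DNA library. Incubation took 30 min at room temperature in Tris/NaCl/DTT/glycerol buffer and was followed by washing, 0.1% formaldehyde crosslinking, proximity ligation (BsaI/T4 ligase, 1 h, 37 °C), PCR amplification and sequencing on an Illumina NextSeq500. Binding signal is the ratio of a hexamer's read frequency for a factor to its frequency for the tag-only sample.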

ETV5 = ETV5 (Homo sapiens, UniProt P41161 1-510); conditions: protein: recombinant; tags: N-terminal GST; dsDNA, one strand shown
Chain of ETV5 (P41161 whole entry): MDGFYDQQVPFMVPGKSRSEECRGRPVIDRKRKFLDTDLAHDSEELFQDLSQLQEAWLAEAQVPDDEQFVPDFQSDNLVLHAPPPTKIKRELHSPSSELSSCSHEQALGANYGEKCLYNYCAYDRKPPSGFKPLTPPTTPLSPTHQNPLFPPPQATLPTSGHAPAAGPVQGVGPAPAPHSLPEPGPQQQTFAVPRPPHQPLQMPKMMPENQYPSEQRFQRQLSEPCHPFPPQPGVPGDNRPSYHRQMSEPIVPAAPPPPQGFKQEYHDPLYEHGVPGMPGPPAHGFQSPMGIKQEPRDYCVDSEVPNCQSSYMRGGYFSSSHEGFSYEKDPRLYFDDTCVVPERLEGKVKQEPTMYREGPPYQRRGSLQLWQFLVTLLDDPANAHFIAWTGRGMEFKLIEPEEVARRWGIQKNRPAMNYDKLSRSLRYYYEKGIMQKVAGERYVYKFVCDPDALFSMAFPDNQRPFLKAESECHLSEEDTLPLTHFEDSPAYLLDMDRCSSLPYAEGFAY
In short: as §1

HSF1 = HSF1 (Homo sapiens, UniProt Q00613 1-529); conditions: protein: recombinant; tags: N-terminal GST; chain copies: 3; dsDNA, one strand shown
Chain of HSF1 (Q00613 whole entry): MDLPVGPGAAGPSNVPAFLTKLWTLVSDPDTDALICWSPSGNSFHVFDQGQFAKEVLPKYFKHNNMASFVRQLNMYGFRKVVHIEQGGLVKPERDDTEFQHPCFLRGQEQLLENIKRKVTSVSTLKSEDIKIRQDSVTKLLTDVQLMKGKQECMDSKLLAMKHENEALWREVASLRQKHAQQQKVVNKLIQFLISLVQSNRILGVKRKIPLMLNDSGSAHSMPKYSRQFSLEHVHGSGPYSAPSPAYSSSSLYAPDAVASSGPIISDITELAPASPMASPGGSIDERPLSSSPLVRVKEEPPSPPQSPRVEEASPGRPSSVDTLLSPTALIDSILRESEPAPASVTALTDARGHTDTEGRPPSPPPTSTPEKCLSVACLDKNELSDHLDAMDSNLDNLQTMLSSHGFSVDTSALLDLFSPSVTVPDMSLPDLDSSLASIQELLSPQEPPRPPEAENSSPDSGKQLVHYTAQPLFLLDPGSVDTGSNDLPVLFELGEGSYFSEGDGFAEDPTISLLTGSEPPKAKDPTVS
In short: as §1

SPIC = molecular target: T2, SPIC (Homo sapiens, UniProt Q8N5J4 1-248); conditions: protein: recombinant; tags: N-terminal GST; dsDNA, one strand shown
T2 sequence: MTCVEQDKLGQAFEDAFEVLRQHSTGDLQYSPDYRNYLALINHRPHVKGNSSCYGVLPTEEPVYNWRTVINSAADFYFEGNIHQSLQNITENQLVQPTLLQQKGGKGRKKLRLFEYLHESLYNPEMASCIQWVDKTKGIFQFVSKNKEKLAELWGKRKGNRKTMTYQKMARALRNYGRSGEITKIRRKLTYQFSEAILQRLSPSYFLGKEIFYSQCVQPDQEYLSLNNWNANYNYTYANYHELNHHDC
In short: as §1

ELF4 = ELF4 (Homo sapiens, UniProt Q99607 1-663); conditions: protein: recombinant; tags: N-terminal GST; dsDNA, one strand shown
Chain of ELF4 (Q99607 whole entry): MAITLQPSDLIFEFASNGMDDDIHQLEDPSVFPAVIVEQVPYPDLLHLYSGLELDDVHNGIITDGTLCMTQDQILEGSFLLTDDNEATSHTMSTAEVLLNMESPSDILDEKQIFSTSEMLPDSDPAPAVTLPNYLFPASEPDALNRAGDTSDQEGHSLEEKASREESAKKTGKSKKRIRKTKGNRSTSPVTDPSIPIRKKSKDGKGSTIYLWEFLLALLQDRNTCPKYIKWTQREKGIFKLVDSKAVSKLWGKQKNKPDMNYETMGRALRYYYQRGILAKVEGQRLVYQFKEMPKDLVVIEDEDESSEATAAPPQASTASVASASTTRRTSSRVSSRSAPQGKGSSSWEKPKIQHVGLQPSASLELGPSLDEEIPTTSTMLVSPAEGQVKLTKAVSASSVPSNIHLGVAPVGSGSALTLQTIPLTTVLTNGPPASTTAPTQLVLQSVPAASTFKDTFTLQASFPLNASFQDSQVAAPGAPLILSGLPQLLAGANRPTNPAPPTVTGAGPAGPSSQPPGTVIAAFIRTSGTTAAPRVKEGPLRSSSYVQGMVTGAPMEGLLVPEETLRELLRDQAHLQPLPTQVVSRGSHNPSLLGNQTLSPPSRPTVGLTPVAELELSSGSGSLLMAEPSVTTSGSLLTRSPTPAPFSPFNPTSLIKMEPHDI
In short: as §1

ELK4 = molecular target: T3, ELK4 (Homo sapiens, UniProt P28324-2 1-405); conditions: protein: recombinant; tags: N-terminal GST; dsDNA, one strand shown
T3 sequence: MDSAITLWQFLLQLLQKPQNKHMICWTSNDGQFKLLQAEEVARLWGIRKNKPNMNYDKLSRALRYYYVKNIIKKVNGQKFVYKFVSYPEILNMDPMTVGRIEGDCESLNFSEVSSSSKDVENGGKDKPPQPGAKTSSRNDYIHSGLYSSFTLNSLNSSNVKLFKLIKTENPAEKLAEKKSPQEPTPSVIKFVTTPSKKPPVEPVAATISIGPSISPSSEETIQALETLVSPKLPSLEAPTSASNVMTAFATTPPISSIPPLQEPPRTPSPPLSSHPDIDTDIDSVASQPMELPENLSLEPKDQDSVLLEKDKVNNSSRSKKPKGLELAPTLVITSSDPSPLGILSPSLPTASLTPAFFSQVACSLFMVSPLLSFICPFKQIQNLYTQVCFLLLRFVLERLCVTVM
In short: as §1

ETV2 = molecular target: T4, ETV2 (Homo sapiens, UniProt O00321 1-342); conditions: protein: recombinant; tags: N-terminal GST; dsDNA, one strand shown
T4 sequence: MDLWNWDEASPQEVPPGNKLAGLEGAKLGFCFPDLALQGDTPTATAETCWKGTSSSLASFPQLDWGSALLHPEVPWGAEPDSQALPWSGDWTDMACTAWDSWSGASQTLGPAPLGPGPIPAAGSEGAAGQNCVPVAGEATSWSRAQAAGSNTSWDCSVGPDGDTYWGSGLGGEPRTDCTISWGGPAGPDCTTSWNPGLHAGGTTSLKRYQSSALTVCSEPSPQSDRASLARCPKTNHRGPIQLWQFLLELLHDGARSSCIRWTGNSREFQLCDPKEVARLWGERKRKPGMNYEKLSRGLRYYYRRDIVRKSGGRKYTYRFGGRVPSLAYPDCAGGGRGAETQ
In short: as §1

ELF3 = molecular target: T5, ELF3 (Homo sapiens, UniProt P78545 1-371); conditions: protein: recombinant; tags: N-terminal GST; dsDNA, one strand shown
T5 sequence: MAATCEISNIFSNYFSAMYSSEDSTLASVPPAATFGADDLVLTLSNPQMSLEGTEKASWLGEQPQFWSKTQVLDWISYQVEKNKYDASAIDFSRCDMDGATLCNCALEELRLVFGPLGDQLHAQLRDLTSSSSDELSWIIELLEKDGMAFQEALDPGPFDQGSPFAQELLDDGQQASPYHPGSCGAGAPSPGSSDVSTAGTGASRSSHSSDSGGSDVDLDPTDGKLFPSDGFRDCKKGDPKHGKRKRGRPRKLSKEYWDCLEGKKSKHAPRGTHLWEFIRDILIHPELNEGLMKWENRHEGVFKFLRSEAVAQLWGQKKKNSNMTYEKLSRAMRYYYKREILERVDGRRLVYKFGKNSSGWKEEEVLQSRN
In short: as §1

CRX = CRX (Homo sapiens, UniProt O43186 1-299); conditions: protein: recombinant; tags: N-terminal GST; dsDNA, one strand shown
Chain of CRX (O43186 whole entry): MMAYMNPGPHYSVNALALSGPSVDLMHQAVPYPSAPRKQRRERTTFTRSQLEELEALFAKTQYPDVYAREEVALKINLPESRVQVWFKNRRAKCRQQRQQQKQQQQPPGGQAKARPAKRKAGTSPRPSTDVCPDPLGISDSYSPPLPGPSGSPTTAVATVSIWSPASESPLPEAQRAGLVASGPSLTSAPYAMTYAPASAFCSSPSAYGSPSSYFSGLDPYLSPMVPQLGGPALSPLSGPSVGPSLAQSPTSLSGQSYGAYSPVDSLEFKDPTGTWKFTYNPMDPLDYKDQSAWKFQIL
In short: as §1

ETV1 = ETV1 (Homo sapiens, UniProt P50549 1-477); conditions: protein: recombinant; tags: N-terminal GST; dsDNA, one strand shown
Chain of ETV1 (P50549 whole entry): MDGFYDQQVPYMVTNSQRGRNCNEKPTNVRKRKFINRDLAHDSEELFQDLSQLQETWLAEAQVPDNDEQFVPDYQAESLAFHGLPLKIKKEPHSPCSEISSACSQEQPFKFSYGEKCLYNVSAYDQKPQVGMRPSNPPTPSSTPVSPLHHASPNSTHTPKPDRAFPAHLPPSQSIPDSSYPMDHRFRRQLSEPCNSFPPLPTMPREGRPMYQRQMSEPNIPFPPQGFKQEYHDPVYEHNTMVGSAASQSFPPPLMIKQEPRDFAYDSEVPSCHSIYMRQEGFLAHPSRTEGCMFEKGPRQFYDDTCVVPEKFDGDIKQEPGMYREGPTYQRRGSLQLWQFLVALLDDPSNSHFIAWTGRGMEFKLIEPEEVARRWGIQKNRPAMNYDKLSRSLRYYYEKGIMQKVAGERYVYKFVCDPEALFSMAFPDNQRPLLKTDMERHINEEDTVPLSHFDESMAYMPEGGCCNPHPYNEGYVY
In short: as §1

ERF = molecular target: T6, ERF (Homo sapiens, UniProt P50548 1-548); conditions: protein: recombinant; tags: N-terminal GST; dsDNA, one strand shown
T6 sequence: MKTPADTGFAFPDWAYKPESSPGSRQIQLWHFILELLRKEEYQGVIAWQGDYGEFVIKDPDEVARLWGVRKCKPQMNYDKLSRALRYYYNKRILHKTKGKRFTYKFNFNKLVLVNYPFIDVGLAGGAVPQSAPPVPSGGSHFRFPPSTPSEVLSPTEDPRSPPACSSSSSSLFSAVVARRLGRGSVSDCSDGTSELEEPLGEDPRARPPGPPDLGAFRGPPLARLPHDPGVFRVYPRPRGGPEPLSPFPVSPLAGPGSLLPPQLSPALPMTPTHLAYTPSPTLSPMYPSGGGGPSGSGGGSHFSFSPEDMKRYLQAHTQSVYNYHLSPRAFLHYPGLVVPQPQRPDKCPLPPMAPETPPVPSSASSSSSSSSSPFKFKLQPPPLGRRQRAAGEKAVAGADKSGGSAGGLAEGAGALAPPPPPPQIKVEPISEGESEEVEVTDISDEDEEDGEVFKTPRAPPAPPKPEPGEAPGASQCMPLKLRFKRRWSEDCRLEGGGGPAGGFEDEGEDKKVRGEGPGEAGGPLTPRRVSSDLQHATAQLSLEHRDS
In short: as §1

ETV3L = molecular target: T7, ETV3L (Homo sapiens, UniProt Q6ZN32 1-361); conditions: protein: recombinant; tags: N-terminal GST; dsDNA, one strand shown
T7 sequence: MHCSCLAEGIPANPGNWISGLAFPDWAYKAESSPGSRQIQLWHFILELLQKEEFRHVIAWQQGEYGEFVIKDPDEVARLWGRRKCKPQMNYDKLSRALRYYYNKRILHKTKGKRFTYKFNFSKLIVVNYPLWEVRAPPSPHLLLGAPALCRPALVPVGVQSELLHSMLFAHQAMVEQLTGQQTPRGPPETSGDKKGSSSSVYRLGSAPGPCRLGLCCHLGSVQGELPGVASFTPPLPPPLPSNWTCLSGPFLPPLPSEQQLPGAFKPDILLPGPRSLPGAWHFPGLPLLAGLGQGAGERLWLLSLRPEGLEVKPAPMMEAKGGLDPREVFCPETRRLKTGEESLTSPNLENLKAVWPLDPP
In short: as §1

ETS2 = molecular target: T8, ETS2 (Homo sapiens, UniProt P15036 1-469); conditions: protein: recombinant; tags: N-terminal GST; dsDNA, one strand shown
T8 sequence: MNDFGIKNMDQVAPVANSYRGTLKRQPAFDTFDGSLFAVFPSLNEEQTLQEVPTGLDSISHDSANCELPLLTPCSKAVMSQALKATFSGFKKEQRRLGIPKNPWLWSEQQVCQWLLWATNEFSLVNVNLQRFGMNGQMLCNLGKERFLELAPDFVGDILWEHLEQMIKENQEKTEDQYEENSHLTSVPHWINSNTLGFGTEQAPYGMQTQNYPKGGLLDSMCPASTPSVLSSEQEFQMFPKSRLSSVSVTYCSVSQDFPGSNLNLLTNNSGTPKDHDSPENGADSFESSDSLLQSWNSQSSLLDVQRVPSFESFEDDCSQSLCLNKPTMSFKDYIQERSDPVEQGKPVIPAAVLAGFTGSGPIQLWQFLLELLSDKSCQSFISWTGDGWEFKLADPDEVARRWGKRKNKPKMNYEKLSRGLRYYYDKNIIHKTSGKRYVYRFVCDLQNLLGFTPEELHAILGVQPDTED
In short: as §1

SPDEF = molecular target: T9, SPDEF (Homo sapiens, UniProt O95238 1-335); conditions: protein: recombinant; tags: N-terminal GST; dsDNA, one strand shown
T9 sequence: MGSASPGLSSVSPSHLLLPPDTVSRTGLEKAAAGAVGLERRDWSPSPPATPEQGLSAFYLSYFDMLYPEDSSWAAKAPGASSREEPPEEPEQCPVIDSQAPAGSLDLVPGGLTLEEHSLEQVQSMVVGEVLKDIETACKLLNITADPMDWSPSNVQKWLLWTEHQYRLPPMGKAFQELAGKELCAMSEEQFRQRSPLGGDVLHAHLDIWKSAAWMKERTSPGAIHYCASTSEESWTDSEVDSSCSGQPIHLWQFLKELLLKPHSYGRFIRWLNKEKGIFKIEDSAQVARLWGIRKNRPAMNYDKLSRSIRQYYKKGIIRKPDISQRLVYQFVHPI
In short: as §1

ETV7 = molecular target: T10, ETV7 (Homo sapiens, UniProt Q9Y603 1-341); conditions: protein: recombinant; tags: N-terminal GST; dsDNA, one strand shown
T10 sequence: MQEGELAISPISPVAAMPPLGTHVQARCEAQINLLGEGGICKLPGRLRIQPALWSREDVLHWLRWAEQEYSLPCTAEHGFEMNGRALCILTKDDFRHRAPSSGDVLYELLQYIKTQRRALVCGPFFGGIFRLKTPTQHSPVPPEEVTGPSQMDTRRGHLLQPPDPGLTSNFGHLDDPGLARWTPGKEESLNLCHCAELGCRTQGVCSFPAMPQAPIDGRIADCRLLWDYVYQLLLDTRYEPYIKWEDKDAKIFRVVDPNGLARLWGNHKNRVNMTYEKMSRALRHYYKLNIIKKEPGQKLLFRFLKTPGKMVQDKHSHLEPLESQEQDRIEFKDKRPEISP
In short: as §1

ELF5 = molecular target: T11, ELF5 (Homo sapiens, UniProt Q9UKW6-2 1-255); conditions: protein: recombinant; tags: N-terminal GST; dsDNA, one strand shown
T11 sequence: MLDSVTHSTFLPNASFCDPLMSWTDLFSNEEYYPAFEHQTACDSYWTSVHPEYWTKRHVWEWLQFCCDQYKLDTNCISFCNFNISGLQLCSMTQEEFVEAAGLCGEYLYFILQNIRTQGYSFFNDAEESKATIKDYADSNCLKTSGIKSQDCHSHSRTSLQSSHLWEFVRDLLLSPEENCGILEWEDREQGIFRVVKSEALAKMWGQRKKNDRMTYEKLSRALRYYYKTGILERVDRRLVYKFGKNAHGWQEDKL
In short: as §1

ETV3 = molecular target: T12, ETV3 (Homo sapiens, UniProt P41162-2 1-143); conditions: protein: recombinant; tags: N-terminal GST; dsDNA, one strand shown
T12 sequence: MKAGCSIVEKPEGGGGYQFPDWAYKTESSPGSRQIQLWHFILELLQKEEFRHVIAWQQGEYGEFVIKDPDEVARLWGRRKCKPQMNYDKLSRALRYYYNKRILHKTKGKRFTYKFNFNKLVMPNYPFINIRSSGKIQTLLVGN
In short: as §1

ETV6 = ETV6 (Homo sapiens, UniProt P41212 1-452); conditions: protein: recombinant; tags: N-terminal GST; dsDNA, one strand shown
Chain of ETV6 (P41212 whole entry): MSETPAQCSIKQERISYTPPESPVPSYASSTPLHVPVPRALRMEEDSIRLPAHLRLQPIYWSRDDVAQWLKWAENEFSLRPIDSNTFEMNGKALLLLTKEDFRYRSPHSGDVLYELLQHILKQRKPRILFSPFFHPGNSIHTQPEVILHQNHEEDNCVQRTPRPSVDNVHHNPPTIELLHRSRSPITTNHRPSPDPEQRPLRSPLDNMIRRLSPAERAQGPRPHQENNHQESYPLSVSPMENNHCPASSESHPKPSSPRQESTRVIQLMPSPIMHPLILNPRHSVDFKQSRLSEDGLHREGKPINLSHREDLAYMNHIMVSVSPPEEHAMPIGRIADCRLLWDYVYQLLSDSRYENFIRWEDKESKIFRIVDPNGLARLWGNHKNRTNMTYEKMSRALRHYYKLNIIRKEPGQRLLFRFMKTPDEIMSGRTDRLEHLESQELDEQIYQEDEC
In short: as §1

For TAGCCC, the binding signal (FEV) was 1.21 fold enrichment (6-mer frequency, TF over GST control), the binding signal (ETV5) was 1.18 fold enrichment (6-mer frequency, TF over GST control) and the binding signal (HSF1) was 1.19 fold enrichment (6-mer frequency, TF over GST control). The binding signal (SPIC) was 1.23 fold enrichment (6-mer frequency, TF over GST control), the binding signal (ELF4) was 1.28 fold enrichment (6-mer frequency, TF over GST control) and the binding signal (ELK4) was 1.15 fold enrichment (6-mer frequency, TF over GST control). For the same sequence, the binding signal (ETV2) was 1.15 fold enrichment (6-mer frequency, TF over GST control), the binding signal (ELF3) was 1.08 fold enrichment (6-mer frequency, TF over GST control) and the binding signal (CRX) was 1.36 fold enrichment (6-mer frequency, TF over GST control). The binding signal (ETV1) was 1.12 fold enrichment (6-mer frequency, TF over GST control), the binding signal (ERF) was 1.18 fold enrichment (6-mer frequency, TF over GST control) and the binding signal (ETV3L) was 1.11 fold enrichment (6-mer frequency, TF over GST control). The binding signal (ETS2) was 1.14 fold enrichment (6-mer frequency, TF over GST control), the binding signal (SPDEF) was 1.3 fold enrichment (6-mer frequency, TF over GST control) and the binding signal (ETV7) was 1.05 fold enrichment (6-mer frequency, TF over GST control). The binding signal (ELF5) was 1.07 fold enrichment (6-mer frequency, TF over GST control), the binding signal (ETV3) was 1.24 fold enrichment (6-mer frequency, TF over GST control) and the binding signal (ETV6) was 1.04 fold enrichment (6-mer frequency, TF over GST control).

Reference: paper PMC7862700, “An all-to-all approach to the identification of sequence-specific readers for epigenetic DNA modifications on cytosine”
